The record followed here is PubChem BioAssay (Tox21).

A short description of test [1]: qHTS assay to identify aromatase inhibitors - cell viability counter screen (AID 743084).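 Note: cells stimulated with testosterone during compound exposure; nearly all actives have a fitted effect of over 55% in size.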
In test [2] the target is Aryl hydrocarbon receptor (Homo sapiens) (UniProt P35869). Kind of test: qHTS assay to identify small molecule that activate the aryl hydrocarbon receptor (AhR) signaling pathway (AID 743085).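 For activation: HG2L7.5c1 human HepG2 liver cells with stably integrated DRE-driven firefly reporter; series mostly up to about 70 µM.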 Note: nearly all actives have a fitted effect of over 15% in size. Note: potency is the fitted concentration of half-maximal effect. Put shortly:
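AhR agonist activity is inferred from enhanced light output of a DRE-controlled firefly luciferase reporter in HepG2 cells, measured with ONE-Glo following 24 h treatment at 37C.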

Test [3] in a line: qHTS assay to identify small molecule that activate the aryl hydrocarbon receptor (AhR) signaling pathway - cell viability counter screen (AID 743086). Note: series mostly up to about 70 µM; nearly all actives have a fitted effect of over 45% in size. Put shortly: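 Cytotoxicity counter screen: CellTiter-Fluor signal (30 min, 37 C) in 4000 HepG2 cells/well carrying the DRE-luciferase reporter, following 24 h compound exposure at 37 C.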
Test [4] concerns the target Peroxisome proliferator-activated receptor gamma (Homo sapiens) (UniProt P37231). Description: qHTS assay to identify small molecule agonists of the peroxisome proliferator-activated receptor gamma (PPARg) signaling pathway (AID 743094; active = well fitted activation curve with a large enough effect in the signal ratio in the repeat runs, not every such curve was filed as active; the % refers to the signal ratio). Put shortly: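 Agonism was assessed in a beta-lactamase reporter system, HEK293H cells with a stably integrated UAS-bla construct under PPARg control; the 17 h treatment at 37C preceded a 1 h room-temperature FRET substrate read.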

Test [5] shares this target. Description: qHTS assay to identify small molecule antagonists of the peroxisome proliferator-activated receptor gamma (PPARg) signaling pathway (AID 743191; calls by dose curve; note: series mostly up to about 63 µM; nearly all actives have a fitted effect of over 30% in size). Put shortly:
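Beta-lactamase reporter under UAS control in HEK293H PPARg-bla cells; compound treatment 17 h at 37C. Read-out: fluorescence intensity after 1 h room-temperature incubation with LiveBLAzer B/G FRET substrate.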

A short description of test [6]: qHTS assay to identify small molecule antagonists of the peroxisome proliferator-activated receptor gamma (PPARg) signaling pathway - cell viability counter screen (AID 743194). Note: nearly all actives have a fitted effect of over 55% in size. Put shortly: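 Viability was measured as CellTiter-Glo luminescence in GeneBLAzer PPARg UAS-bla HEK293H cells. These cells had been exposed 17 h at 37 C to compounds together with rosiglitazone at 50 nM final, with the beta-lactamase readout taken in the same wells.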

Test [7] is described as follows: qHTS assay for small molecule agonists of the antioxidant response element (ARE) signaling pathway (AID 743202; active = well fitted activation curve with a large enough effect in the signal ratio in the repeat runs, not every such curve was filed as active; the % refers to the signal ratio; note: potency is the fitted concentration of half-maximal effect). In short, it runs like this: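 Beta-lactamase reporter activity, read as fluorescence intensity, reflects ARE/Nrf2 pathway induction in HepG2 cells after 16 h compound exposure at 37 C; substrate loading was 2 h at room temperature.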
Test [8] can be described thus: qHTS assay for small molecule agonists of the antioxidant response element (ARE) signaling pathway - cell viability counter screen (AID 743203; calls by dose curve; note: nearly all actives have a fitted effect of over 55% in size). In short, it runs like this:
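ATP content via CellTiter-Glo luminescence served as the viability measure. Cells: ARE-bla HepG2, 2,000 per well. Exposure: 16 hrs, 37C/5% CO2.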

Test [9] is described as follows: qHTS assay for small molecule activators of the heat shock response signaling pathway - cell viability counter screen (AID 743209). Note: nearly all actives have a fitted effect of over 50% in size. In short, it runs like this:
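Compounds dissolved in DMSO were added to overnight-plated HSE-bla HeLa cells and left 5 h at 37 C. Cell viability was quantified by luminescence using CellTiter-Glo.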

The nature of test [10]: qHTS assay for small molecule activators of the heat shock response signaling pathway (AID 743210; active = well fitted activation curve with a large enough effect in the signal ratio in the repeat runs, with a control signal flat, not every such curve was filed as active; the % refers to the signal ratio;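 note: HeLa cells with beta-lactamase reporter driven by heat shock elements; series mostly up to about 63 µM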). In short, it runs like this: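 Fluorescence from a cleaved B/G FRET substrate (2.5 h, room temp) reports HSE-driven beta-lactamase in HeLa cells treated 5 h at 37 C with DMSO-dissolved compounds.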

Structures are written as SMILES. “And” between values parts separate entries of the source, which are not always exact repeats. Equal values may be shown once. Records with an inconclusive call do not appear. Where a structure was tested more than once in an assay, its records may differ in their call. The source made the active and inactive calls. Unless noted, calls come from the whole dose curve; as a rule, active = well fitted curve in the direction sought with a large enough effect in the repeat runs; inconclusive = weak or mixed curves; inactive = no such curve, though single readings can be large; an effect the other way counts as inactive or inconclusive.
% is set by controls: 0 for no effect and ±100 for the full control effect.

Chain of Peroxisome proliferator-activated receptor gamma (Homo sapiens) (P37231 whole entry, looked up): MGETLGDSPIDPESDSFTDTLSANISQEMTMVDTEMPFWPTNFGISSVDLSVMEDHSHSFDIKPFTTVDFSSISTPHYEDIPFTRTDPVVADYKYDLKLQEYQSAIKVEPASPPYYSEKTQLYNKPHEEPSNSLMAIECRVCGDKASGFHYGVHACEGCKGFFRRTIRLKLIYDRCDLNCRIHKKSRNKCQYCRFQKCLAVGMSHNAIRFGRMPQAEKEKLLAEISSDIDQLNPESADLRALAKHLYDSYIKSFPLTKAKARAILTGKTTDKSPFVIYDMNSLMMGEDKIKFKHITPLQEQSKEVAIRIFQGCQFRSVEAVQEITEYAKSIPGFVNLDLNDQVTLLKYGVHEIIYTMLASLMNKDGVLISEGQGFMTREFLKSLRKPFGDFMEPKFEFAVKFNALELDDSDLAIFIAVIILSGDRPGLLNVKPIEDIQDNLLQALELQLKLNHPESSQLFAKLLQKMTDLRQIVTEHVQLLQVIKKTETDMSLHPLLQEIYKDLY
Chain of Aryl hydrocarbon receptor (Homo sapiens) (P35869 whole entry, looked up): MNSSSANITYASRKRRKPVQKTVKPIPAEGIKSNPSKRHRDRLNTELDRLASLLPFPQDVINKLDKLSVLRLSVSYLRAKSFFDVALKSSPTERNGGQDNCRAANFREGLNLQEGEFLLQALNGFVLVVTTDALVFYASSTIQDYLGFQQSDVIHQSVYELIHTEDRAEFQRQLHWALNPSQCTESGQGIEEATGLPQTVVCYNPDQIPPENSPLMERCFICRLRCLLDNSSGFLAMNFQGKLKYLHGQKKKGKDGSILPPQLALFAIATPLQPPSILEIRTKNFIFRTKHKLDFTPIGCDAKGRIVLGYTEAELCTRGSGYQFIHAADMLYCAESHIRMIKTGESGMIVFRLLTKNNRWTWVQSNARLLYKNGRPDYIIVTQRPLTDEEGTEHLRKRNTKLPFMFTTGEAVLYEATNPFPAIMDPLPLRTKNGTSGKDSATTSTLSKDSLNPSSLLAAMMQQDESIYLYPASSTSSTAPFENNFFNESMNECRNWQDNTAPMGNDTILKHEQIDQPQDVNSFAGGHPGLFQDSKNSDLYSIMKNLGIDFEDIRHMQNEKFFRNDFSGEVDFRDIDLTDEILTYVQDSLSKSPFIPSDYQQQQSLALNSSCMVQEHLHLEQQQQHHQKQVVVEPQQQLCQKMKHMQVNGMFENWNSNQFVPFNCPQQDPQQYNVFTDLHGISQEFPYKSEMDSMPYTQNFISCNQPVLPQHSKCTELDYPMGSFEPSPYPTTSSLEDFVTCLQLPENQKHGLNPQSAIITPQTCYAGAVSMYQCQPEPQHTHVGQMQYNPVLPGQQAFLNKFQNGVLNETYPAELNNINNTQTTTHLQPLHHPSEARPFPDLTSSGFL

Turning to `CCCCCCCCCCCC#N`, the call in test [1], in [3], in test [4], in [6], in test [8] and in test [9] was inactive. Besides, the outcome in test [10] was inactive. For the same molecule, the Potency entry in test [2], in [5] and in test [7] was “inactive” each time.

For `CCC12COCN1COC2`, the outcome in test [1], in [3], in test [4], in [6], in test [8] and in test [9] was inactive. The result in [10] was inactive. Further, the Potency result in test [2], in test [5] and in test [7] was “inactive” each time.

Regarding `C=C(C)CCl`, the call in [1], in test [3], in test [4], in test [6], in test [8] and in test [9] was inactive. Also, in [10], the molecule was classed as inactive. Further, the Potency entry in test [2] and in [7] was “inactive” each time. In addition, the ratio activity, negative = inhibition in test [5] was -4.46% [at 5.95 µM] (inactive).

For `C#CCN(C)[C@H](C)Cc1ccccc1`, the result in [1], in [3], in [4], in [6], in test [8] and in test [9] was inactive. Moreover, the Potency result in test [2], in [5] and in [7] was “inactive” throughout.

Take `CC(C)C#N`: the result in test [1], in [3], in test [4], in [6], in test [8] and in test [9] was inactive. For the same molecule, the molecule was called inactive in [10]. Also, the Potency result in test [2], in test [5] and in test [7] was “inactive” each time.

`CC(C)C1(C)N=C(c2nc3ccccc3cc2C(=O)O)NC1=O` (configuration not stated): the result in test [1], in [3], in test [4], in [6], in test [8] and in [9] was inactive. In addition, the molecule was called inactive in test [10]. Further, the Potency result in [2], in test [5] and in test [7] was “inactive” each time.

Turning to `COC(=O)NS(=O)(=O)c1ccc(N)cc1`, the call in [1], in [3], in test [4], in [6], in test [8] and in [9] was inactive. Further, the Potency result in [2], in test [5] and in test [7] was “inactive” each time.

Consider `CN(N=O)c1ccccc1`, for which the outcome in test [1], in test [3], in test [4], in [6], in [8] and in test [9] was inactive. Also, the call in test [10] was inactive. Besides, the Potency result in test [2], in test [5] and in [7] was “inactive” throughout.

Consider `CCOP(=S)(OCC)Oc1cnc2ccccc2n1`, for which the call in test [1], in [3], in [4], in [6], in [8] and in test [9] was inactive. The result in test [10] was inactive. For the same molecule, in [2], the Potency result was “inactive and 10.9 µM (active)”. Also, the Potency result in test [5] and in test [7] was “inactive” throughout.

`O=c1n(Cl)c(=O)n(Cl)c(=O)n1Cl`: the outcome in [1], in test [3], in test [4], in test [6], in test [8] and in test [9] was inactive. The outcome in [10] was inactive. Moreover, the Potency entry in [2], in test [5] and in test [7] was “inactive” each time.

In the case of `O=[N+]([O-])c1ccccc1`, the call in test [1], in test [3], in test [4], in test [6], in test [8] and in test [9] was inactive. For the same molecule, the Potency result in [2], in test [5] and in test [7] was “inactive” each time.

As for `CCCCOC(=O)c1ccccc1C(=O)OCCCC`, the molecule was classed as inactive in test [1], in test [3], in test [4], in [6], in [8] and in [9]. Further, in test [10], the call was inactive. Also, the Potency entry in test [2], in [5] and in test [7] was “inactive” throughout.

Turning to `COP(N)(=O)SC` (configuration not stated), the molecule was classed as inactive in [1], in test [3], in test [4], in test [6], in [8] and in [9]. The outcome in [10] was inactive. Besides, the Potency result in test [2], in [5] and in test [7] was “inactive” in each case.

On to `Nc1ccc(Cc2ccc(N)cc2)cc1`, for which the call in [1], in test [3], in [4], in test [6], in test [8] and in [9] was inactive. In addition, the molecule was called inactive in test [10]. Moreover, the Potency in test [2] is 30.1 µM (active). Moreover, the Potency result in [5] and in [7] was “inactive” in each case.

Take `CCC[N+](=O)[O-]`: the molecule was called inactive in [1], in test [3], in test [4], in [6], in [8] and in test [9]. In addition, the molecule was called inactive in test [10]. Also, the Potency result in test [2], in [5] and in test [7] was “inactive” each time.

As for `Cc1ccc(N)cc1N`, the result in [1], in [3], in test [4], in test [6], in [8] and in test [9] was inactive. For the same molecule, the result in test [10] was inactive. For the same molecule, in test [2], the Potency was 21.1 µM (active) and 27.3 µM (active). For the same molecule, the Potency result in [5] and in [7] was “inactive” in each case.

`CC(C)N1C(=O)c2ccccc2NS1(=O)=O`: the call in [1], in test [3], in [4], in test [6], in [8] and in test [9] was inactive. Besides, in test [10], the molecule was called inactive. Moreover, the Potency result in [2], in test [5] and in [7] was “inactive” in each case.

As to `O=C(O)c1ccccn1`, the call in [1], in test [3], in test [4], in test [6], in [8] and in test [9] was inactive. Further, the outcome in [10] was inactive. Besides, the Potency entry in test [2], in test [5] and in [7] was “inactive” in each case.

As for `CCC[CH2][Sn]([Cl])([Cl])[Cl]`, the result in test [1], in test [3], in [4], in test [6], in [8] and in [9] was inactive. The outcome in test [10] was inactive. Also, the Potency result in test [2] and in [5] was “inactive” in each case. In test [7], the Potency is 1.1 µM (active) and 2.43 µM (active).

With `c1ccc(OP(Oc2ccccc2)Oc2ccccc2)cc1`, the molecule was called inactive in test [1], in test [3], in [4], in test [6], in [8] and in [9]. In addition, the call in test [10] was inactive. In addition, the Potency entry in [2], in [5] and in test [7] was “inactive” throughout.

Regarding `Cc1cc(Cl)ccc1O`, the outcome in test [1], in test [3], in test [4], in test [6], in [8] and in test [9] was inactive. Also, the outcome in test [10] was inactive. Moreover, the Potency entry in [2], in [5] and in test [7] was “inactive” throughout.

Consider `O=c1[nH]c(=O)[nH]c(=O)[nH]1`, for which the molecule was called inactive in test [1], in test [3], in [4], in test [6], in test [8] and in test [9]. The result in test [10] was inactive. Besides, the Potency entry in test [2], in [5] and in [7] was “inactive” each time.

Consider `COCCl`, for which the call in [1], in test [3], in [4], in [6], in test [8] and in test [9] was inactive. For the same molecule, the result in test [10] was inactive. Also, the Potency entry in test [2], in [5] and in test [7] was “inactive” in each case.

In the case of `CC1OC(C)OC(C)O1` (configuration not stated), the molecule was classed as inactive in test [1], in test [3], in test [4], in [6], in test [8] and in test [9]. Also, the molecule was called inactive in test [10]. Further, the Potency result in test [2], in test [5] and in [7] was “inactive” in each case.

Regarding `ClCc1cccnc1`, the result in test [1], in test [3], in test [4], in test [6], in test [8] and in test [9] was inactive. Moreover, the molecule was classed as inactive in test [10]. Further, the Potency result in test [2], in test [5] and in [7] was “inactive” in each case.
